Assay outcomes: PubChem, National Center for Advancing Translational Sciences (NCATS)
JMJD2A Tudor – blocks the human JMJD2A Tudor domain; O75164; AlphaScreen JMJD2A-Tudor / H3K4me3 peptide binding; Potency, µM (series often up to 114 µM), without a hit: at the top dose activity change, negative = inhibition, actives largely listed as inhibitors; 390,000 compounds, 4.4% hits; AID 504339; also: % is scaled to controls: 0 for no effect and ±100 for the full control effect; nearly all actives have a fitted effect of over 50% in size
Target sequence (O75164 whole entry, looked up, the tested form may be a part): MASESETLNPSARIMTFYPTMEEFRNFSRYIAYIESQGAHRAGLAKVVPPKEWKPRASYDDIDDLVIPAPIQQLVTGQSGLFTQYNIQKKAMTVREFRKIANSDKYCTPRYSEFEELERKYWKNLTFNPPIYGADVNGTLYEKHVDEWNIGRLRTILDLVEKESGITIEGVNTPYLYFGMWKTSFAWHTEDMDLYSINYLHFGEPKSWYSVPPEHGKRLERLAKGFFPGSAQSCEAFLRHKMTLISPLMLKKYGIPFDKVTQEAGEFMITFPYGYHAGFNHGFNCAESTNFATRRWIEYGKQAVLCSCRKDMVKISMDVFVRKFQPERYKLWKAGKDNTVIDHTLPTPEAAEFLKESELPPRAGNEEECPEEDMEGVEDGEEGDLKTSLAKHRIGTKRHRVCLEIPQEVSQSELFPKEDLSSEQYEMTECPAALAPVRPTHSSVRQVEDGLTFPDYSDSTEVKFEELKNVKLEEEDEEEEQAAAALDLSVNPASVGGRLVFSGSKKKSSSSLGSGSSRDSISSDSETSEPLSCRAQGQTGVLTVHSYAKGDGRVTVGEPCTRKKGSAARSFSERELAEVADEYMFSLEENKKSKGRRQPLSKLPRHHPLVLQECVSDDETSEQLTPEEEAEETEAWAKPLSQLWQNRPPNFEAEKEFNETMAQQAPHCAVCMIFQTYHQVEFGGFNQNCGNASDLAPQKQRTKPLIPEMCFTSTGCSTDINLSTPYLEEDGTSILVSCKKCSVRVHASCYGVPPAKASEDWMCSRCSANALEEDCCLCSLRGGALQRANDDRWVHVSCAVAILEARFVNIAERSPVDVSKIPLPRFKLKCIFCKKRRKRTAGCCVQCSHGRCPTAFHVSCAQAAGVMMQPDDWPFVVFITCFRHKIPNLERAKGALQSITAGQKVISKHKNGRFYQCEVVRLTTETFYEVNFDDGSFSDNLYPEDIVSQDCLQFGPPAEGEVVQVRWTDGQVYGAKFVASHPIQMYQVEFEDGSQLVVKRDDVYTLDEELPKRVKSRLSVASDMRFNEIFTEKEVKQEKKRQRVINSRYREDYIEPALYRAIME
G9a block – inhibitors of human histone lysine methyltransferase G9a | 350,000 compounds, 8.8% hits | G9a H3K9 monomethylation, AlphaScreen, 2 h | AID 504332 | Potency, µM (series often up to 102 µM), without a hit: at the top dose activity, negative = inhibition, hits mostly inhibitors; also: % is scaled to controls: 0 for no effect and ±100 for the full control effect; nearly all actives have a fitted effect of over 75% in size
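Methyltransferase reactions run at room temperature for 2 h (20 nM enzyme, 500 nM biotin-H3K9 peptide, 20 uM SAM) after a 15 min compound preincubation; product detected by AlphaScreen beads and anti-H3K9me1 antibody.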
L3MBTL1 block – L3MBTL1 (human) inhibition; Q9Y468; AlphaScreen L3MBTL1–H3K9me1 peptide binding; Potency, µM (titrated, usually from 57.1 µM), without a hit: at the highest dose activity, negative = inhibition, most hits filed as inhibitors; 230,000 compounds, 0.66% hits; AID 485360; also: % is scaled to controls: 0 for no effect and ±100 for the full control effect; nearly all actives have a fitted effect of over 60% in size
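L3MBTL1 (50 nM) pre-complexed 30 min with biotinylated H3(1-15)K9me1 peptide (75 nM), then compounds added for 30 min at room temperature; AlphaScreen streptavidin donor/nickel chelate acceptor beads (10 ug/mL final) read after 30 min dark incubation.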
BAZ2B block – BAZ2B (human) inhibition. 360,000 compounds, 4.4% hits. Potency, µM (highest dose often 114 µM), inactives show at the top dose activity change, negative = inhibition, hits mostly inhibitors. AID 504333. AlphaScreen BAZ2B-H3K14Ac peptide displacement; also: % is scaled to controls: 0 for no effect and ±100 for the full control effect; nearly all actives have a fitted effect of over 60% in size
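AlphaScreen displacement: compounds (up to 110uM) incubated 30 min at room temperature with a preformed 50 nM BAZ2B/50 nM biotinylated H3K14Ac peptide complex in PBS pH 7.4 with Tween-20. Donor and acceptor beads at 10 ug/mL final added, 20 min light-protected before reading.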
HP1b chromo inh – HP1-beta chromodomain-methylated histone interaction inhibition; P83916; AlphaScreen HP1-beta / biotin-H3K9me3 peptide binding; Potency, µM (highest dose often 114 µM), for the others: at the top dose activity change, negative = inhibition, actives largely listed as inhibitors; 390,000 compounds, 0.56% hits; AID 540317; also: nearly all actives have a fitted effect of over 70% in size
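AlphaScreen: HP1-beta (50 nM) preformed 30 min with biotin-H3(1-18)K9me3 peptide (50 nM) in PBS pH 7.4, 0.01% Tween-20. Compound added for 30 min at RT, then streptavidin donor/nickel chelate acceptor beads (10 ug/mL) for 30 min.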
Starred values were filed as active, the others as inactive; u = inconclusive; x = no result shown; [ ] = dose if it differs, or a comment. Most compounds without a hit are left out; they make up all but 11% or so of the library. Calls follow the shape of the dose curve; as a rule, active = well fitted inhibition curve with a large enough effect; inconclusive = small, poorly fitted or top-dose-only effect; inactive = no such curve, though single readings can be large or run the other way. Potency is read from the fitted curve at half-maximal effect.

SMILES	JMJD2A Tudor	G9a block	L3MBTL1 block	BAZ2B block	HP1b chromo inh
Cn1c(CN2CCC(C(N)=O)CC2)c(C#N)c2ccccc21	0.0%[57.1 µM]	-18.6%[59 µM]	-7.8%	1.8%	-6.0%
CCOc1ccc(/C=N/NC(=O)c2cc(-c3ccco3)nc3ccccc23)cc1	-10.4%	14.4%[59 µM]	4.1%	8.2%	33.1%
COc1ccc(Cc2nnc(N/N=C/c3ccc(O)cc3)[nH]c2=O)cc1OC	25.1µM*	88.6%[59 µM]	17.8µM*	7.08µM*	18.9%
COc1ccc(OCC(O)Cn2cnc(-c3ccc(Br)cc3)c2)cc1 (stereo unspecified)	-24.5%	17.8µM*	-7.3%	-38.3%	-8.3%
O=c1[nH]n(CCO)c(=O)c2cccnc12	56.2µM*	u	-1.8%	u	-13.6%
COc1cccc(NC(=O)Cn2c(=O)oc3ccccc32)c1	-0.7%	8.1%[12.7 µM]	x	6.2%	17.6%
CN(CCOCCOc1ccc(Cl)cc1Br)Cc1ccccc1	1.3%	36.6%	13.5%	1.6%	34.4%
O=C1CCN(CCc2ccccc2)CCN1CCSc1ccccc1	-20.0%	x	-2.0%	-8.0%	21.2%
O=C(Oc1ccc(Cl)c2cccnc12)N1CCCCC1	-15.7%	-8.0%[59 µM]	9.0%	-2.8%	19.1%
O=C(CN1CC(=O)Oc2ccccc21)NCc1ccco1	-28.1%[11.4 µM]	u	2.5%	44.7µM*	6.5%
N#Cc1nc(-c2ccccc2)oc1N1CCN(C(=O)c2ccco2)CC1	-28.1%	39.8µM*	x	1.8%	-17.7%
CCOc1ccc(C(=O)NCC(C)NC(=O)c2ccc(OCC)cc2)cc1 (stereo unspecified)	u	x	4.9%	u	12.4%
Clc1ccc2c(N/N=C/c3cccc(Br)c3)ccnc2c1	-34.9%	12.1%[59 µM]	5.6%	-5.6%	12.5%
COc1cc(/C=C/C(=O)OCC(=O)Nc2ccc(NC(C)=O)cc2)cc(S(=O)(=O)N2CCc3ccccc32)c1OC	-30.1%	-49.7%	-19.1%	x	23.7%
CN(C)C(CNC(=O)c1ccc(Br)cc1)c1ccco1 (stereo unspecified)	-4.9%	4.0%	x	-16.7%	26.0%
CCN(CC(=O)Nc1ccc(C(C)=O)cc1)CC(=O)Nc1ccc2c(c1)OCCO2	0.316µM*	x	-4.8%	x	u
N#Cc1cc([N+](=O)[O-])c2sc(C(N)=O)[n+]([O-])c2c1	x	28.2µM*	x	x	x
CCC(C)(C)NC(=O)C(c1ccccn1)N(C(=O)c1csnn1)c1ccc(C)cc1 (stereo unspecified)	-6.4%	20.5%	-4.9%	2.2%	42.0%
CCCCOc1ccc(C(=O)NCC(=O)NNC(=O)c2ccco2)cc1	0.0%	x	3.2%	x	29.7%
CCOC(=O)SC1=N/C(=C\c2ccc(N(C)C)cc2)C(=O)S1	20µM*	10µM*	-23.2%	12.6µM*	35.5µM*
CCOc1ccc(C(=O)N/N=C(/C)C2C(=O)c3ccccc3C2=O)cc1	35.5µM*	13.3%[59 µM]	-2.9%	0.9%	22.1%
COc1ccc(CN2CCCCC2c2cccnc2)c(OC)c1C (stereo unspecified)	-32.5%	79.4µM*	-1.3%	u	14.3%
O=C(CNC(=O)C1CCCCC1)OCCOc1ccccc1	-10.0%[57.1 µM]	x	x	x	34.6%[57 µM]
Cc1csc(=O)n1CCC(=O)OCC(=O)Nc1cc(Cl)ccc1[N+](=O)[O-]	u	18.8%[12.7 µM]	-18.6%	u	u
Oc1ccc(N2CCN(c3ccnc4cc(Cl)ccc34)CC2)cc1	56.2µM*	8.91µM*	x	u	u
COc1ccc(OC)c(NC(=O)CSc2ncc3c(n2)-c2ccccc2N(C)S3(=O)=O)c1	-27.9%	-37.0%[59 µM]	x	u	u
Cc1ccc(N2C(=O)C(Cl)=C(Nc3c(C)n(C)n(-c4ccccc4)c3=O)C2=O)cc1	-29.8%	5.01µM*	-4.9%	-35.3%	0.0%
Cc1ccc(C)c(OCC(=O)NCC(c2ccco2)N2CCCCC2)c1 (stereo unspecified)	-25.7%	u	-2.9%	4.9%	4.0%
